Source: PubChem BioAssay
NS3h inh CB: blocks HCV NS3 helicase binding to DNA; NS3h Cy5-dT15 DNA binding, fluorescence polarization; inhibition, % at 100 µM; 16,000 compounds, 1.6% hits; AID 687043;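 active means inhibition above the average over every tested compound plus 3 SD, cut at about 40% in these data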
Cy5 interf NS3h: counter-screen for HCV NS3 helicase inhibitors: fluorescence interference; fluorescence interference ratio at 100 µM; AID 720488; Cy5-dT15 DNA with NS3h; actives lie on both sides; signal over control mean, under 1 quenches; 16,000 compounds, 6% hits;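 active means compound fluorescence over control fluorescence at most 0.8, a quencher, or at least a set upper limit, an enhancer; inactive means ratio between 0.8 and the set upper limit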
Hits are given with their value; . = inactive. This is a sample that favours compounds with a hit; in the whole collection about 7.6% have one here.

SMILES	NS3h inh CB	Cy5 interf NS3h
O=[N+]([O-])c1ccc(-c2noc(-c3ccccc3Br)n2)cc1	.	0.76
Cc1cc(C)c2cccc(NC(=O)C3CC3)c2n1	.	.
COC(=O)c1ccc(-c2ccc(/C=C3/SC(=S)N(c4ccccc4)C3=O)o2)cc1	.	.
O=C(Cc1ccccc1)NC(c1ccco1)c1c(O)ccc2ccccc12 (stereo not given)	.	0.59
Nc1ccc(S(=O)(=O)N2CCCCCC2)cc1	.	0.75
CCN(CC)CCCNC(=O)c1ccc(Cl)cc1	.	0.671
O=C(/C=C/c1c(Cl)cccc1Cl)c1ccc2c(c1)OCCO2	.	.
CC1=C(C)CC(C(=O)NCCc2ccc(S(N)(=O)=O)cc2)C(C(=O)O)C1 (stereo not given)	.	.
O=c1/c(=C/c2cccs2)sc2nc3ccccc3n12	.	.
O=C1/C(=C/c2ccc(I)o2)SC(=S)N1Cc1ccccc1	.	0.66
CC(C)CNC(=O)C(=O)Nc1cccc(Br)c1	.	.
NC(=O)c1ccccc1NC(=O)c1cncc(Br)c1	.	.
Cc1ccc(N(CC(=O)Nc2ccc(I)cc2)S(C)(=O)=O)cc1Cl	.	.
CC(NC(=O)c1ccc(Br)cc1)c1ccccc1 (stereo not given)	.	0.787
CCOC(=O)Cc1cc(-c2ccccc2)nc2ccc3ccccc3c12	.	.
COc1ccc(/C=C/C(=O)N2CCC(CN3C(=O)c4cccc5cccc(c45)C3=O)CC2)cc1OC	.	.
Cc1ccc(N2C(=O)CC(N3CCC(C)CC3)C2=O)cc1 (stereo not given)	.	1.2
COc1ccc(NC(=O)CSc2nc3ccccc3[nH]2)c(OC)c1	.	0.71
CCCCn1c(NC(=O)c2ccc(Cl)cc2)nc2ccccc21	.	.
C=CCN(CC=C)Cn1[nH]c(=O)ccc1=O	.	0.75
O=C(Cc1ccc(Cl)cc1)Nc1ccc(Cl)cn1	.	.
COc1ccc(C)cc1NC(=O)Cc1ccccc1[N+](=O)[O-]	.	.
Cc1ccc(-c2ccccc2)n1-c1ccc(C(=O)NN)cc1	.	.
O=C(Nc1ccc(C(=O)O)cc1)/C(=C/c1cccc([N+](=O)[O-])c1)NC(=O)c1ccccc1	.	.
CCCC(=N)C1=C(O)CC(C)(C)CC1=O	.	.
SMILES	NS3h inh CB	Cy5 interf NS3h
O=C(CCCN1C(=O)/C(=C\c2cccs2)SC1=S)NC12CC3CC(CC(C3)C1)C2	.	.
O=C(CN(c1cccc([N+](=O)[O-])c1)S(=O)(=O)c1ccccc1)NCCSc1ccc(Cl)cc1	.	0.724
Cc1ccccc1OCCSc1nc2ccc(Br)cc2[nH]1	.	.
O=C(O)C1C2C=CC(C3CC23)C1C(=O)Nc1ccc(F)cc1 (stereo not given)	.	0.69
Cc1ccc(C(=O)Nc2ccc3oc(-c4ccc(F)cc4Cl)nc3c2)cc1[N+](=O)[O-]	.	0.74
O=C(Nc1cccc(O)c1)c1ccc(Cl)cc1	.	.
CCOC(=O)c1c(-c2ccc(C)cc2)csc1NC(=O)c1ccccc1F	.	.
Cc1ccc(N2C(=O)CC(NCc3cccnc3)C2=O)cc1 (stereo not given)	.	1.31
Cc1cc([N+](=O)[O-])ccc1-c1ccc(C(=O)Nc2ccc(Cl)cn2)o1	.	0.765
O=C(Nc1nnc(Cc2ccc(Cl)cc2)s1)c1ccccc1F	.	0.705
CN(C1=NC(=O)S/C1=C\c1ccc([N+](=O)[O-])cc1)c1ccc(O)cc1	.	.
CCCC(=O)Nc1cc(OC)ccc1OC	.	0.736
O=C(Nc1cc(C(F)(F)F)ccc1Cl)c1cccs1	.	.
CCOC(=O)c1ccccc1NC(=O)CN(c1ccc(OC)c(Cl)c1)S(C)(=O)=O	.	.
COc1ccc(-c2nnc(Nc3ccc(C)cc3)c3ccccc23)cc1	.	.
CCOc1ccc(NC(=S)NC(=O)c2ccc(OC)cc2)c([N+](=O)[O-])c1	.	.
CC1(C)CC(=O)C2=C(C1)NC1=C(C(=O)c3ccccc31)C2c1ccc(OC(=O)/C=C/c2ccc([N+](=O)[O-])cc2)cc1 (stereo not given)	.	.
N#Cc1ccccc1N=C1C(=O)Nc2ccccc21	.	.
Cc1cc(OCC(=O)Nc2ccccc2[N+](=O)[O-])cc(C)c1Cl	.	0.732
CS(=O)(=O)N1CCN(C(=O)COc2ccccc2)CC1	.	.
CC(NC(=O)CN(c1ccccc1)S(=O)(=O)c1ccccc1[N+](=O)[O-])c1ccccc1 (stereo not given)	.	0.68
CCc1nnc(NS(=O)(=O)c2ccc(NC(=S)NC(=O)/C=C/c3ccc(C(C)C)cc3)cc2)s1	44	.
Cc1ccc(N2C(=O)CC(N3CCOCC3)C2=O)cc1 (stereo not given)	.	.
CCOC(=O)C1CCCN(C2CC(=O)N(c3ccc(C)cc3)C2=O)C1 (stereo not given)	.	1.25
Cc1ccc(C(=O)O/N=C(/N)c2ccc(Br)cc2)cc1[N+](=O)[O-]	.	0.78
SMILES	NS3h inh CB	Cy5 interf NS3h
Cn1c(=O)cc(-c2ccccc2)c2ccccc21	.	0.692
Cc1ccc2ncnc(N(CC(C)C)CC(C)C)c2c1	.	.
O=C(Nc1ccc(NC(=O)c2cc([N+](=O)[O-])ccc2Cl)cc1)c1ccc(Br)cc1	.	0.54
O=C(NCc1ccc2c(c1)OCO2)c1ccco1	.	0.737
COc1ccc(CCNC(=O)/C(=C/c2ccc(Cl)cc2)NC(=O)c2ccc(C)cc2)cc1OC	.	.
Cc1ccc(C(=O)N/C(=C\c2cccc([N+](=O)[O-])c2)C(=O)NCC(C)C)cc1	.	.
COc1ccc(C2CC(=O)C3=C(C2)Nc2ccccc2NC3c2ccc(NC(C)=O)cc2)cc1 (stereo not given)	.	.
CCOC(=O)C1=C(C)NC(=O)NC1c1ccc(OC)cc1OC (stereo not given)	.	.
CCOc1ccc(NC(=O)c2ccc(C)c([N+](=O)[O-])c2)cc1	.	.
O=C(Nc1ccccc1C(=O)O)c1ccc2c(c1)C(=O)N(c1cccc([N+](=O)[O-])c1)C2=O	.	.
Cc1ccc(-c2nnc(Nc3ccc4c(c3)ncn4C)c3ccccc23)cc1	.	.
CCc1ccc(OCC(=O)N2CCN(c3ccc([N+](=O)[O-])cc3)CC2)cc1	.	.
COc1ccccc1CN1CCN(Cc2cccnc2)CC1	.	.
CC(=O)c1cccc(N2C(=O)c3ccc(C(=O)c4ccc5c(c4)C(=O)N(c4cccc(C(C)=O)c4)C5=O)cc3C2=O)c1	.	.
O=C(CSCC(=O)Nc1ccccc1)NCc1ccccc1	.	.
CCc1c(C#N)c(N)[nH]c(=S)c1C#N	.	.
O=C(NC(=S)Nc1ccc([N+](=O)[O-])cc1Cl)c1ccco1	.	.
O=C(Nc1ccccc1)Nc1nnc(Cc2ccc(Cl)c(Cl)c2)s1	.	.
COc1ccc(/C=C2\C(=O)ON=C2C)cc1	.	.
O=C(NC(=S)Nc1ccc(N2CCOCC2)c(Cl)c1)c1ccco1	.	.
Cc1ccc(C(=O)Nc2nc3ccccc3n2Cc2ccc(Cl)cc2)cc1	.	.
O=C1NC(=S)N(c2cccc(Br)c2)C(=O)/C1=C/c1ccc(O)c(Cl)c1	.	.
CCOc1ccc(N(CC(=O)N2CCOCC2)S(C)(=O)=O)cc1	.	0.753
CCC/C(C(=O)OCC)=C(/C)NCCN/C(C)=C(\CCC)C(=O)OCC	.	.
COc1c(Cl)cc(C(=O)Nc2ccc(N3CCOCC3)cc2)cc1Cl	.	.
COc1ccc(C(=O)Nc2ccccc2C(=O)NC2CCCCC2)cc1	.	.
O=C(Nc1cc(Cl)cc(Cl)c1)c1ccc2ccccc2c1	.	1.26
Cc1ccc(OCCOc2cccc(/C=C3/SC(=S)N(C)C3=O)c2)cc1C	.	.
Cc1ccc(S(=O)(=O)OCP(=O)(c2ccccc2)c2ccccc2)cc1	.	0.767
O=C1OC(c2ccc(F)cc2)=N/C1=C\c1ccc(Cl)cc1	.	.
